About 8,800 targets were measured; listed, in parts, are those with a hit and a random draw of the rest. About 0.5% of all pairs of compound and target were hits.
Tests used:
Experiment in all cases: log2 fold change, soluble protein after heating vs DMSO (PISA); higher = thermal stabilisation; K562 lysate, 10 uM; active = over 0.2 and 3.5 SD of the protein, either way, in both replicates (recomputed)
ibrutinib = compound: C=CC(=O)N1CCC[C@@H](n2nc(-c3ccc(Oc4ccccc4)cc3)c3c(N)ncnc32)C1 [ibrutinib]
In short: (§1)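 Following dounce homogenisation of K562 pellets in PBS pH 7.4 with 1 mM MgCl2, crude extract at 1 mg/mL protein was incubated for 30 min with 10 μM compound. Aliquots were then heated for 3 min over 48°C-58°C and pooled, NP-40 was added to 0.5% at 4°C, and soluble protein was recovered as the supernatant at 21,000xg for 90 min. Channel-sum-equalised TMTpro 16plex LC-MS/MS quantified this protein. Each value, from duplicates, is a log-two fold change in thermal stability relative to solvent controls.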

[1] = compound: CC(=O)c1cnc2ccc(-c3cc(Cl)c(O)c(Cl)c3)nc2c1N[C@H]1CC[C@H](CN(C)C)CC1
In short: as §1

ralimetinib = compound: CC(C)(C)Cn1c(N)nc2ccc(-c3[nH]c(C(C)(C)C)nc3-c3ccc(F)cc3)nc21 [ralimetinib]
In short: as §1

[2] = compound: CC(C)(O)CC(=O)NCCn1ccc2ncnc(Nc3ccc(Oc4cccc(C(F)(F)F)c4)c(Cl)c3)c21
In short: as §1

[3] = compound: CC(C)C1=C2N=C(C=C(N2N=C1)NCC3=CC=CC=C3)NCCCCCCN
In short: as §1

[4] = compound: CC1=C(C(CC(=O)N1)C2=CC=C(C=C2)C(F)(F)F)C(=O)NC3=C(C=C4C(=C3)C=NN4)F
In short: as §1

[5] = compound: CC1=C(C2=C(C=C1)C(=O)C3=CC=CC=C3N2CCCN)C
In short: as §1

[6] = compound: CC1=C(C=C(C=C1)NC(=O)C2=CC(=CC=C2)C(C)(C)C#N)NC3=CC4=C(C=C3)N=CN(C4=O)C
In short: as §1

[7] = compound: CC1=C(C=C(C=C1)NC(=O)C2=CC(=CC=C2)N(C)C)NC(=O)C3=CC=C(C=C3)O
In short: as §1

[8] = compound: CC1=CC=C(C=C1)SC2=C3C=C(SC3=CN=C2)C(=O)N
In short: as §1

Measured: log2 fold change

RPL28 (UniProt P46779)
inactive: ibrutinib -0.026 | [1] -0.011 | ralimetinib -0.003 | [2] -0.005 | [3] 0.006 | [4] -0.038 | [5] -0.066 | [6] -0.021 | [7] 0.012 | [8] 0.026

RNF123 (UniProt Q5XPI4)
Chain of UniProt Q5XPI4 (Q5XPI4 whole entry, looked up): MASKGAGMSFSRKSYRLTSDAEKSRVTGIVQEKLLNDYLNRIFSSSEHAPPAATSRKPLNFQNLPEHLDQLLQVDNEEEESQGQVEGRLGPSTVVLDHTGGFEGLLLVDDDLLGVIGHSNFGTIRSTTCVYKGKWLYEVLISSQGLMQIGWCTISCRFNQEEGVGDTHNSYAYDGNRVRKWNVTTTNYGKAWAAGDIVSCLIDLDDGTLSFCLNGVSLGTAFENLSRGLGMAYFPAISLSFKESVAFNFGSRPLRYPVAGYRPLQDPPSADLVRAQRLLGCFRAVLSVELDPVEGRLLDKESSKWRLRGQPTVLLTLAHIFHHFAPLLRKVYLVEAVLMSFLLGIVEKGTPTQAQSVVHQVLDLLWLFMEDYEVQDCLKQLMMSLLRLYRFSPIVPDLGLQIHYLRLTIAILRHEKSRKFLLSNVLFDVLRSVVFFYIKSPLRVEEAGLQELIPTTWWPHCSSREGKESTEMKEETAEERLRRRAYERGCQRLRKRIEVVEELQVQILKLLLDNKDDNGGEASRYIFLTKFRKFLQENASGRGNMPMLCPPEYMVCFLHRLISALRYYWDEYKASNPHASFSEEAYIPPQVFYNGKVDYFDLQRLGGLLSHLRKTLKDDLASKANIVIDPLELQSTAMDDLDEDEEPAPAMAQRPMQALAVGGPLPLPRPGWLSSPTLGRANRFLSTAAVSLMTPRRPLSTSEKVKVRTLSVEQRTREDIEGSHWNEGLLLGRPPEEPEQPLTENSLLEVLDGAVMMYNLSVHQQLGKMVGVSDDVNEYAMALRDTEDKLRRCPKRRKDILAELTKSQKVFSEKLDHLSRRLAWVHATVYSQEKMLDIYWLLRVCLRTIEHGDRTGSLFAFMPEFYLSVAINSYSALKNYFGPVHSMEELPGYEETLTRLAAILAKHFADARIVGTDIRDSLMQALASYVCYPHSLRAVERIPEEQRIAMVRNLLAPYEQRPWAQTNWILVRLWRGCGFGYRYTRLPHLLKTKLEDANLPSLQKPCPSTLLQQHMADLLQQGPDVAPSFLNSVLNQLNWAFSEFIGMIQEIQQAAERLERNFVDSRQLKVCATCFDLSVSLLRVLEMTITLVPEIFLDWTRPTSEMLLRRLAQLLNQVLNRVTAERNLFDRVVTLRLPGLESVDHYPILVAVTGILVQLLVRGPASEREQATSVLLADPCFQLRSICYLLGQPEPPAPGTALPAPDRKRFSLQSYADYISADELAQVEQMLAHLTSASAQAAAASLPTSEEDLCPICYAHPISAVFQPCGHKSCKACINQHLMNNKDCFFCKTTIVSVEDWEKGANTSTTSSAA
inactive: ibrutinib 0.028 | [1] 0.017 | ralimetinib 0.029 | [2] -0.042 | [3] -0.003 | [4] -0.02 | [5] 0.001 | [6] 0.027 | [7] -0.016 | [8] 0.022

RANBP2 (UniProt P49792)
inactive: ibrutinib 0.001 | [1] -0.01 | ralimetinib 0.018 | [2] -0.009 | [3] -0.01 | [4] 0.011 | [5] 0.007 | [6] 0 | [7] 0.018 | [8] -0.001

SEC62 (UniProt Q99442)
Chain of UniProt Q99442 (Q99442 whole entry, looked up): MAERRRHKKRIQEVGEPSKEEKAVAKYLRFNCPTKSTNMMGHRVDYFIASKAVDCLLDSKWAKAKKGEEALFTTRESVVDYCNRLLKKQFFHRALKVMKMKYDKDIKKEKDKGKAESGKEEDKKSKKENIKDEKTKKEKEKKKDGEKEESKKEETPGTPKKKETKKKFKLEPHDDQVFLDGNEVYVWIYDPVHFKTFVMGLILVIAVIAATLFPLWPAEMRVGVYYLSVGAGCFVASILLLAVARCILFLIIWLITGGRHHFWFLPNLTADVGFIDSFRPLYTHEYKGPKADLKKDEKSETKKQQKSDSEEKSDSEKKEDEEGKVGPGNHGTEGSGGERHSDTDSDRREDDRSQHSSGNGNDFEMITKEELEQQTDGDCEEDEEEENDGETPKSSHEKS
inactive: ibrutinib 0.002 | [1] -0.027 | ralimetinib -0.032 | [2] -0.058 | [3] 0.02 | [4] 0.013 | [5] -0.006 | [6] 0.022 | [7] 0.002 | [8] -0.015

RAB27A (UniProt P51159)
Chain of UniProt P51159 (P51159 whole entry, looked up): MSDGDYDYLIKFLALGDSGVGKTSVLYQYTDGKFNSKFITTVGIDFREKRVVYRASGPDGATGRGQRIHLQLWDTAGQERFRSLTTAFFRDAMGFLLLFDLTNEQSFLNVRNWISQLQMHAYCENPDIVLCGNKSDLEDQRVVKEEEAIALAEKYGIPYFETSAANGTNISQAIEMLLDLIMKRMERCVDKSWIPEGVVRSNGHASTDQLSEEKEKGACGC
inactive: ibrutinib -0.011 | [1] -0.035 | ralimetinib 0.074 | [2] 0.033 | [3] -0.054 | [4] -0.044 | [5] 0.047 | [6] -0.057 | [7] 0.006 | [8] -0.026

RBM5 (UniProt P52756)
Chain of UniProt P52756 (P52756 whole entry, looked up): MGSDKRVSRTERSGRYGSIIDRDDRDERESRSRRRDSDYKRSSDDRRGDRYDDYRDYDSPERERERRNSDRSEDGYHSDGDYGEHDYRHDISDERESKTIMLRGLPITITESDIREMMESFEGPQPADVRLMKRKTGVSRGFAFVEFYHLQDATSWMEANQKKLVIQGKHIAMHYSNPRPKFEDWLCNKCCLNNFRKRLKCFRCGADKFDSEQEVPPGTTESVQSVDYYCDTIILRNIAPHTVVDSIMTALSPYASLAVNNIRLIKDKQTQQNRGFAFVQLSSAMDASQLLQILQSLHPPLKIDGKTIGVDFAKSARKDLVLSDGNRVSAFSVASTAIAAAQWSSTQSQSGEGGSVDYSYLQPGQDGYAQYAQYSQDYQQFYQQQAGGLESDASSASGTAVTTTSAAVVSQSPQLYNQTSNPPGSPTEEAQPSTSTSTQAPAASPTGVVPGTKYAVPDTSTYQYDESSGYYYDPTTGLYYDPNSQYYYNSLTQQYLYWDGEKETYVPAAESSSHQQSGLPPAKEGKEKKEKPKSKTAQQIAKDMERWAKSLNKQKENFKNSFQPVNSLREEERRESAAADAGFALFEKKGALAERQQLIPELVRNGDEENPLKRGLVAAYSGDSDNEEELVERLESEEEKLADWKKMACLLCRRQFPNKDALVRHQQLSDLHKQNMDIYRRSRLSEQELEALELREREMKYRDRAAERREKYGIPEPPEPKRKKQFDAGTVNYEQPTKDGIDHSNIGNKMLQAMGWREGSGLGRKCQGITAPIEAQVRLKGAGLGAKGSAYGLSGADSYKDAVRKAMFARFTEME
inactive: ibrutinib -0.017 | [1] 0.03 | ralimetinib 0.004 | [2] 0.042 | [3] -0.141 | [4] -0.004 | [5] 0.065 | [6] 0.035 | [7] -0.007 | [8] -0.06

RBMX (UniProt P38159)
Chain of UniProt P38159 (P38159 whole entry, looked up): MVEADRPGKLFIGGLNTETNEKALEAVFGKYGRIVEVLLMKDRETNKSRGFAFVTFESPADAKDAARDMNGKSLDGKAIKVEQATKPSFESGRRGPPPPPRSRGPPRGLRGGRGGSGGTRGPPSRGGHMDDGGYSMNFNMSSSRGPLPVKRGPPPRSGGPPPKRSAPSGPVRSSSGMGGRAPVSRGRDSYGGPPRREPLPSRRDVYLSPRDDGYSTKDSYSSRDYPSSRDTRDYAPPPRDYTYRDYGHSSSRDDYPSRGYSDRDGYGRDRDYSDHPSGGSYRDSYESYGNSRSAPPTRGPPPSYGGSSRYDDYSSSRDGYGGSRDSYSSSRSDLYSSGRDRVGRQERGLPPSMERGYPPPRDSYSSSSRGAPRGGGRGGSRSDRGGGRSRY
inactive: ibrutinib -0.034 | [1] -0.132 | ralimetinib 0.004 | [2] 0.032 | [3] -0.029 | [4] -0.017 | [5] 0.035 | [6] -0.016 | [7] -0.016 | [8] -0.006

RMC1 (UniProt Q96DM3)
inactive: ibrutinib -0.004 | [1] 0.018 | ralimetinib 0.03 | [2] -0.024 | [3] -0.001 | [4] -0.017 | [5] -0.018 | [6] 0.009 | [7] 0.005 | [8] 0.027

RPS6KA1 (UniProt Q15418)
Chain of UniProt Q15418 (Q15418 whole entry, looked up): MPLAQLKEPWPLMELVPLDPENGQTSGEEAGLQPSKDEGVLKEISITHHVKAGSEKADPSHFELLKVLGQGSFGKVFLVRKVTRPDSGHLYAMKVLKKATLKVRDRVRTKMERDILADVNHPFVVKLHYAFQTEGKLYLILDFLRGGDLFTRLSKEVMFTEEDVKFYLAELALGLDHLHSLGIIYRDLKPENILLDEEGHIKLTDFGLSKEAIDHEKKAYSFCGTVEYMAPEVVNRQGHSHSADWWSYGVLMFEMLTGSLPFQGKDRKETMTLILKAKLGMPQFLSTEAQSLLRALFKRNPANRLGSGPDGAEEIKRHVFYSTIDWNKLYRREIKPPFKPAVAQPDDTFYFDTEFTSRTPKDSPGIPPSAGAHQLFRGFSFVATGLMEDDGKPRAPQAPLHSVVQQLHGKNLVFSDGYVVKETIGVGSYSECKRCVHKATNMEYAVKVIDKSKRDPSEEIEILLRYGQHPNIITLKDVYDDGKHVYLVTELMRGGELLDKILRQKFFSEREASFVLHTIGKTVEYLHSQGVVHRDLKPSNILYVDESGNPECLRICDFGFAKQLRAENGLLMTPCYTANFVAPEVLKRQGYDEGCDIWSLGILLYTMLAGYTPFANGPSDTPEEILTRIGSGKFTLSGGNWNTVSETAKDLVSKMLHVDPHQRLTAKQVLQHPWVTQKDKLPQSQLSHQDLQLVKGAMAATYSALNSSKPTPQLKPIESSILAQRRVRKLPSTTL
inactive: ibrutinib 0.047 | ralimetinib 0.32 | [2] -0.077 | [3] -0.011 | [4] -0.032 | [5] -0.035 | [6] -0.043 | [7] -0.052 | [8] -0.023
active: [1] 0.555

SERINC3 (UniProt Q13530)
inactive: ibrutinib 0.06 | [1] -0.082 | ralimetinib 0.01 | [2] -0.003 | [3] -0.016 | [4] -0.012 | [5] -0.055 | [6] 0.049 | [7] -0.042 | [8] -0.011

RINT1 (UniProt Q6NUQ1)
Chain of UniProt Q6NUQ1 (Q6NUQ1 whole entry, looked up): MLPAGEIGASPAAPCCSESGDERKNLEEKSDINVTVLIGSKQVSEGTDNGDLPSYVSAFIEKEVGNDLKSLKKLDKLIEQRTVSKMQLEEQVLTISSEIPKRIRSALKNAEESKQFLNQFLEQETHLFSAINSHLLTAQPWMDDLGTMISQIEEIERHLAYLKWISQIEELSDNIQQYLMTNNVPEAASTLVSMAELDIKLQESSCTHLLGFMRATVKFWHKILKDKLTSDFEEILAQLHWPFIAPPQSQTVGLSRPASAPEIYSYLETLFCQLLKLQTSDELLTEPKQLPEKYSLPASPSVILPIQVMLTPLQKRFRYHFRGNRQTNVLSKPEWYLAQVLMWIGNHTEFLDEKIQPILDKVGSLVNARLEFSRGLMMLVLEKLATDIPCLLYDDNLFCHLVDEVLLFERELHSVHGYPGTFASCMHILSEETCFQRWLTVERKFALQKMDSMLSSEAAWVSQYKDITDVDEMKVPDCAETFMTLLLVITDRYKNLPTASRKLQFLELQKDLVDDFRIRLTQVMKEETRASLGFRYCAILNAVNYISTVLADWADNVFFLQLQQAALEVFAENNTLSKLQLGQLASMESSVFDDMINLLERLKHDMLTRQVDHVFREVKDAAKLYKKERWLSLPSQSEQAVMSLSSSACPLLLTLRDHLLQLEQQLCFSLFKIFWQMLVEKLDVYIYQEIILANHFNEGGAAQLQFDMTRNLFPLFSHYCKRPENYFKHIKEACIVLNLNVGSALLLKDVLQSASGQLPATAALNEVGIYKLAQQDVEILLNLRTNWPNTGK
inactive: ibrutinib 0.011 | [1] 0.07 | ralimetinib 0.05 | [2] -0.094 | [3] 0.016 | [4] -0.066 | [5] -0.064 | [6] -0.02 | [7] 0.012 | [8] 0.016

RNASEL (UniProt Q05823)
inactive: ibrutinib -0.072 | [1] -0.033 | ralimetinib 0.037 | [2] -0.034 | [3] 0 | [4] -0.023 | [5] 0.001 | [6] 0.01 | [7] 0.013 | [8] 0.027

RPL36AL (UniProt Q969Q0)
inactive: ibrutinib -0.038 | [1] 0.004 | ralimetinib -0.018 | [2] 0.088 | [3] -0.004 | [4] -0.001 | [5] 0.068 | [6] -0.038 | [7] 0.013 | [8] 0.052

RRAGA (UniProt Q7L523)
inactive: ibrutinib -0.114 | [1] 0.008 | ralimetinib -0.112 | [2] -0.524 | [3] 0.006 | [4] 0.005 | [5] -0.089 | [6] 0.079 | [7] 0.343 | [8] -0.113

RFC4 (UniProt P35249)
Chain of UniProt P35249 (P35249 whole entry, looked up): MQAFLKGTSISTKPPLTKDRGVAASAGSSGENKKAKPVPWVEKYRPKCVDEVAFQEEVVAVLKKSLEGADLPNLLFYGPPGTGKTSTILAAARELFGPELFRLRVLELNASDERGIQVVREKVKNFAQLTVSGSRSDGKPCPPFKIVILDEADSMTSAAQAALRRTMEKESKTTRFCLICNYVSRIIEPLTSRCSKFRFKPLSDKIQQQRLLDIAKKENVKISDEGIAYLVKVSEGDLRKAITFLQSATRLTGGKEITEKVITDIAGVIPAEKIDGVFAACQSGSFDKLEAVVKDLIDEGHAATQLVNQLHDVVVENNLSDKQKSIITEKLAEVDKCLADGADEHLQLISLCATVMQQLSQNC
inactive: ibrutinib -0.01 | [1] -0.008 | ralimetinib -0.01 | [2] -0.015 | [3] 0.032 | [4] 0 | [5] 0.026 | [6] -0.001 | [7] 0.002 | [8] 0.019

From the supplement of paper PMC10849652
